Measured values published in the supplement of paper PMC10338343.
± gives the standard deviation.

system: MILI (PIWIL2) piRISC loaded with piRNA #1 (26 nt); test: pre-steady-state target cleavage rate (min^-1); guide: piRNA #1 5'p-UGAGGUAGUAGGUUGUAUAGUAUCCA; MIWI and MILI are mouse PIWI proteins and EfPiwi is from a freshwater sponge; tags in brackets are library labels; higher = faster piRNA-guided slicing of the target; conditions: auxiliary factor: 500 nM mouse GTSF1
In short: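 A burst-and-steady-state fit was used to obtain the pre-steady-state cleavage rate. The input data were sequencing reads of uncleaved targets, normalised to depth and to weakly complementary targets, from a […] transcribed, DNA-blocked target RNA library mixed with 1 nM active affinity-purified piRISC holding one synthetic guide, with or without 500 nM GTSF1 partner protein, in HEPES–potassium acetate buffer at 33 °C for 0–8 or 0–960 min. Three trials were pooled and k3 was capped at 0.0001 min^-1.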
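Further: 1 nM active piRISC with 0.1 nM target library at 33 °C single turnover.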

Row | Sequence | pre-steady-state target cleavage rate
1 | GGAGACCUUACUAUACAAGCUACUUCCUCA | 0.149 ± 0.021
2 | GGAGACCUAACUAUACAACCUACAACCUCA | 0.108 ± 0.026
3 | GGAGACCUAUGAUAUCAACCUAUCUACCUCA | 0.00534 ± 0.002
4 | GGAGACCAUACUAUUCAACGUACUACCUCA | 0.019 ± 0.0049
5 | GGAGACCUAUGAAUACAACCUAUCUACCUCA | 0.00974 ± 0.0026
6 | GGAGACCUAUGAAUACAAGCUACAACCUCA | 0.018 ± 0.0032
7 | GGAGACCUAUGUAUACAACCUACUACCUUCA | 0.0648 ± 0.0099
8 | GGAGACCAUACUAAACAACCUACUACCACA | 0.233 ± 0.026
9 | GGAGACCUAUGAAUACAAGCUACUACCUGA | 0.017 ± 0.0038
10 | GGAGAGGAUUCAAUACAACCUACUACCUCA | 0.132 ± 0.01
11 | GGAGACCUAUGAAUACAACCUACUUACCUCA | 0.00968 ± 0.0023
12 | GGAGACGAUACUUUACAACCUACUACGUCA | 0.0766 ± 0.011
13 | GGAGACCUUUCUAUUCAACCUACUACCUCA | 0.0926 ± 0.012
14 | GGAGUGGAUACUUAUCAACCUACUACCUCA | 0.149 ± 0.011
15 | GGAGACCUUAGUAUACUACCUACUACCUCA | 0.0896 ± 0.012
16 | GGAGACCUAUGAUUACAAGCUACUACCUCA | 0.0262 ± 0.0067
